Giardia killer: Small Molecules that selectively kill Giardia lamblia: qHTS; Giardia lamblia trophozoite viability; activity change, % at 7.66 µM, hits read low; 340,000 tested, 0.15% active; AID 540267, 2011; in the data active = activity change below about -80%; inconclusive = between about -30% and that limit;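 also: parasites exposed to compound for two days anaerobically before the ATP read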
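Media and compound were dispensed first, then trophozoites at 100 cells/well; plates sat 48 hrs at 37 deg C without oxygen before ATP luminescence reagent was added and read after 15-30 min at room temperature.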
FBPA coupling cs: qHTS Assay for Inhibitors of Fructose-1,6-bisphosphate Aldolase from Giardia Lamblia: Coupling assay counterscreen. activity change, negative = inhibition, % at 58.2 µM, hits read low. coupling enzyme system counterscreen, AmpLite Red fluorescence. 290,000 tested, 0.67% active; in the data active = activity change below about -30%
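Compounds tested against the coupling enzymes alone at 57.5 uM final; readout was AmpLite Red fluorescence (525/598 nm) after 20 min at RT.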
ELG1 repair inh: qHTS screen for small molecules that inhibit ELG1-dependent DNA repair in human embryonic kidney (HEK293T) cells expressing luciferase-tagged ELG1; 330,000 tested, 2.3% active; Potency, µM (doses to about 46.1 µM), hits mostly inhibitors; HEK293T ELG1-luciferase reporter, luminescence, 16 h; DNA damage induced by 5-fluorouridine; AID 504467, 2011; also: nearly all actives have a fitted effect of over 55% in size
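Step one: seed 2,000 cells per well. Step two: pin-transfer compound or DMSO alongside 5-fluorouridine. Step three: incubate 16 hr, 37 °C, 5% CO2. Step four: add ONE-Glo, wait 30 min, read luminescence.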
Sfp PPTase inh: qHTS Assay for Inhibitors of Bacillus subtilis Sfp phosphopantetheinyl transferase (PPTase); 4'-phosphopantetheinyl transferase ffp (Bacillus subtilis), Q9F4F7; Biochemical Sfp PPTase activity, qHTS; Potency, µM, actives largely listed as inhibitors; 310,000 tested, 3.5% active;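 also: the enzyme is Sfp with the accession as filed and its product quenches rhodamine fluorescence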
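Reaction rates are the 30-min fluorescence difference (ex 525, em 598 nm) in wells containing 15 nM Sfp, 5 uM rhodamine-CoA and 12.5 uM BHQ-2-YbbR at pH 7.6 with 10 mM MgCl2.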
Hits are given with their value; ! = a repeat was not active. Sampled rows, rich in hits. Any-hit rate of the full collection: about 5.5%. Unless noted, calls follow the shape of the dose curve; as a rule, active = well fitted curve in the direction sought with a large enough effect; inconclusive = small, poorly fitted or top-dose-only effect, or another doubt; inactive = no such curve, though single readings can be large; an effect the other way counts as inactive or inconclusive.

Results for O=C(Nc1ccc(N2CCN(C(=O)c3ccco3)CC2)c(Cl)c1)c1cccnc1 ?
Giardia killer: inconclusive; FBPA coupling cs: inactive; ELG1 repair inh: 6.51µM; Sfp PPTase inh: inactive

Results for Cc1cccc(NC(=S)NCCO)c1C ?
Giardia killer: inactive; FBPA coupling cs: inactive; ELG1 repair inh: inactive; Sfp PPTase inh: inactive

Results for CCCN1C(=O)c2cc(C(=O)Nc3ccccc3C)ccc2C1Nc1ccccc1C (stereo not given) ?
Giardia killer: inactive; FBPA coupling cs: inactive; ELG1 repair inh: 23µM; Sfp PPTase inh: inactive

What do the screens show for `O=C(Nc1cccc(NC(=O)c2ccc(-c3ccc(Br)cc3)o2)c1)c1ccco1`?
Giardia killer: inactive; FBPA coupling cs: inactive; ELG1 repair inh: 9.2µM; Sfp PPTase inh: inactive

What do the screens show for `O=C(CSc1nc2cc(Cl)c(Cl)cc2[nH]1)c1ccc2c(c1)OCO2`?
Giardia killer: inactive; FBPA coupling cs: inactive; ELG1 repair inh: inconclusive; Sfp PPTase inh: inconclusive

Results for COC(=O)C1=C(C(=O)OC)C(c2ccccc2O)c2sc(=O)[nH]c2S1 (stereo not given) ?
Giardia killer: inactive; FBPA coupling cs: inactive; ELG1 repair inh: inconclusive; Sfp PPTase inh: 8.9µM

How did COC(=O)C1=C(C(=O)OC)[C@@H]2N(Cc3ccccc3)c3ccccc3[C@@]23C[C@@H](C(=O)OC)N(C(=O)NCc2ccccc2)C3=C1 do in these assays?
FBPA coupling cs: inactive; Sfp PPTase inh: inactive

How did CC(C)(C)C(=O)Nc1cccc(-c2cc(-c3c(Cl)cccc3Cl)no2)c1 do in these assays?
Giardia killer: inactive; FBPA coupling cs: inactive; ELG1 repair inh: 8.2µM; Sfp PPTase inh: inactive

How did COc1ccc2o/c(=N\O)c(C(=O)Nc3ccccc3OC)cc2c1 do in these assays?
Giardia killer: inactive; FBPA coupling cs: inactive; ELG1 repair inh: inactive; Sfp PPTase inh: 50µM

How did CN1C(=O)/C(=C/c2ccc(OCc3ccc(F)cc3)cc2)N(C)C1=S do in these assays?
Giardia killer: inactive; FBPA coupling cs: inactive; ELG1 repair inh: inactive; Sfp PPTase inh: inactive

What do the screens show for `COc1ccc(CNC(=O)c2cc(-c3ccncc3)nc3c(C)cc(C)cc23)cc1OC`?
Giardia killer: inactive; FBPA coupling cs: inactive; ELG1 repair inh: 23µM; Sfp PPTase inh: inconclusive

What do the screens show for `COCCN1CC(=O)N2C(c3cccc(OC)c3)c3[nH]c4ccccc4c3C[C@H]2C1=O` (stereo not given in full)?
Giardia killer: inactive; FBPA coupling cs: inactive; ELG1 repair inh: inactive; Sfp PPTase inh: inactive

Results for CCOC(=O)c1c(NC(=O)CSc2nnc(-c3ccco3)o2)sc(C)c1C ?
Giardia killer: inactive; FBPA coupling cs: inactive; ELG1 repair inh: inactive; Sfp PPTase inh: 50µM

What do the screens show for `CC(NC(=O)/C(C#N)=C/c1ccc([N+](=O)[O-])o1)c1ccccc1` (stereo not given)?
Giardia killer: inactive; FBPA coupling cs: -36; ELG1 repair inh: inactive; Sfp PPTase inh: inactive

How did C=CC(C1=CC(=O)C(OC)=CC1=O)c1ccccc1 (stereo not given) do in these assays?
FBPA coupling cs: -53; Sfp PPTase inh: inactive

What do the screens show for `Nc1ccc(-c2ncc(-c3ccccc3)o2)cc1`?
Giardia killer: inactive; FBPA coupling cs: inactive; ELG1 repair inh: inconclusive; Sfp PPTase inh: inactive

Results for COC(=O)[C@]1(Cc2ccccc2)N[C@H](CN(C)C(=O)c2ccc(C(C)(C)C)cc2)[C@@H]2C(=O)N(Cc3ccccc3)C(=O)[C@@H]21 ?
Giardia killer: inactive; ELG1 repair inh: inactive

What do the screens show for `CCN1CCN(S(=O)(=O)c2ccc(Cl)c(C(=O)NCc3ccco3)c2)CC1`?
Giardia killer: inactive; ELG1 repair inh: inactive

What do the screens show for `COc1ccc(NC(=S)N2CCN(c3ccc([N+](=O)[O-])cc3)CC2)cc1OC`?
Giardia killer: inactive; FBPA coupling cs: inactive; ELG1 repair inh: 13µM; Sfp PPTase inh: 22.4µM

What do the screens show for `O=C(CCc1ccc(O)cc1)c1c(O)cc(O)cc1O`?
Giardia killer: inactive; FBPA coupling cs: inactive; ELG1 repair inh: inactive; Sfp PPTase inh: 50µM!

How did N#CCc1nn2c3c(cnc2c1C#N)C(=O)CCC3 do in these assays?
Giardia killer: inactive; FBPA coupling cs: -32; ELG1 repair inh: inactive; Sfp PPTase inh: inactive

How did CC(C)(C)NCC(O)COc1ccccc1C(C)(C)C (stereo not given) do in these assays?
Giardia killer: inactive; FBPA coupling cs: inactive; ELG1 repair inh: inactive; Sfp PPTase inh: inactive

Results for O=c1cc(CO)oc(C(Nc2ccccn2)c2ccc(C(F)(F)F)cc2)c1O (stereo not given) ?
Giardia killer: inactive; FBPA coupling cs: inactive; ELG1 repair inh: inactive; Sfp PPTase inh: inconclusive

Results for CCS(=O)(=O)c1ncc(Cl)c(C(=O)Nc2ccc(S(=O)(=O)N3CCC(C)CC3)cc2)n1 ?
Giardia killer: inactive; FBPA coupling cs: inactive; ELG1 repair inh: inconclusive; Sfp PPTase inh: inactive

Results for NC(N)=NS(=O)(=O)c1ccc(NC(=S)NC(=O)c2sc3ccccc3c2Cl)cc1 ?
Giardia killer: inactive; FBPA coupling cs: inactive; ELG1 repair inh: inactive; Sfp PPTase inh: 56µM

Results for Cc1sc2nc(CSc3nc4ccccc4s3)[nH]c(=O)c2c1C ?
FBPA coupling cs: inactive; ELG1 repair inh: inconclusive; Sfp PPTase inh: inactive

Results for CCOC(=O)c1sc(NC(=O)c2ccncc2)c(C#N)c1C ?
Giardia killer: inactive; FBPA coupling cs: inactive; ELG1 repair inh: 21µM; Sfp PPTase inh: inconclusive

Results for C=CCc1cc(OC)ccc1OCCOCCN1CCc2ccccc2C1 ?
Giardia killer: inactive; FBPA coupling cs: inactive; ELG1 repair inh: inactive; Sfp PPTase inh: 35µM

Results for COc1ccccc1NC(=S)Nc1cccc2cnccc12 ?
Giardia killer: inactive; FBPA coupling cs: inactive; ELG1 repair inh: inconclusive; Sfp PPTase inh: 44.7µM

What do the screens show for `CN(C)CCCNCC(=O)Nc1ccccc1N1CCOCC1`?
Giardia killer: inactive; FBPA coupling cs: inactive; ELG1 repair inh: inactive; Sfp PPTase inh: 79µM

Results for Cn1ccsc1=NC(=O)c1ccccc1F ?
Giardia killer: inactive; FBPA coupling cs: inactive; ELG1 repair inh: inconclusive; Sfp PPTase inh: inactive

What do the screens show for `C/C(=N\Nc1ccc(C(=O)c2c(C)cc3ccccn23)cc1[N+](=O)[O-])c1ccc(O)cc1`?
Giardia killer: inactive; FBPA coupling cs: inactive; ELG1 repair inh: inconclusive; Sfp PPTase inh: 20µM

Results for C=CCn1c(O)c(CN2CCCCC2)c(C)c(C#N)c1=O ?
Giardia killer: inactive; FBPA coupling cs: -33; ELG1 repair inh: inactive; Sfp PPTase inh: inactive

How did Cc1ccc(C)c(C(=O)COC(=O)c2ccc(C)c(S(=O)(=O)N3CCOCC3)c2)c1 do in these assays?
Giardia killer: inactive; ELG1 repair inh: inconclusive

What do the screens show for `CC1=C(c2ccccc2)SC2=NCCN21`?
Giardia killer: inactive; FBPA coupling cs: inactive; ELG1 repair inh: inactive; Sfp PPTase inh: inactive

What do the screens show for `CCOC(=O)c1sc(NC(=O)CNCc2ccccn2)c(C(=O)OCC)c1C`?
Giardia killer: inactive; FBPA coupling cs: inactive; ELG1 repair inh: 12µM; Sfp PPTase inh: inactive

Results for c1cc(-c2nnc3sc(C4CCCCC4)nn23)ccn1 ?
Giardia killer: inactive; FBPA coupling cs: inactive; ELG1 repair inh: 9.2µM; Sfp PPTase inh: inactive
